Source: PubChem BioAssay (NCATS)
Unmarked numbers belong to inactive results. The source made the active and inactive calls. Unless noted, calls follow the shape of the dose curve; as a rule, active = well fitted curve in the direction sought with a large enough effect; inconclusive = small, poorly fitted or top-dose-only effect, or another doubt; inactive = no such curve, though single readings can be large; an effect the other way counts as inactive or inconclusive.

Tests used:
[1] = Cell Viability - LYMP1-002 - Assay at 40 hr (AID 994); settings: LYMP1-002 lymphoblastoid cell viability; also: potency is read from the fitted curve at half-maximal effect; nearly all actives have a fitted effect of over 60% in size
Outline: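 Viability in the human lymphoblastoid line was measured as intracellular ATP via CellTiter-Glo after 40 hr compound exposure. Tetraoctylammonium bromide served as positive control.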

[2] = target: Estrogen receptor (Homo sapiens) (UniProt P03372); experiment: qHTS assay for small molecule antagonists of estrogen receptor alpha signaling (AID 588513; active = well fitted curve in the direction sought with a large enough effect in the signal ratio, with a control signal flat, not every such curve was filed as active; inconclusive = small, poorly fitted or top-dose-only effect, or effect the other way, or a change in a side signal; inactive = no such curve, though single readings can be large or run the other way; the % refers to the signal ratio; also: potency is read from the fitted curve at half-maximal effect)
Estrogen receptor (Homo sapiens), sequence (P03372 whole entry, looked up): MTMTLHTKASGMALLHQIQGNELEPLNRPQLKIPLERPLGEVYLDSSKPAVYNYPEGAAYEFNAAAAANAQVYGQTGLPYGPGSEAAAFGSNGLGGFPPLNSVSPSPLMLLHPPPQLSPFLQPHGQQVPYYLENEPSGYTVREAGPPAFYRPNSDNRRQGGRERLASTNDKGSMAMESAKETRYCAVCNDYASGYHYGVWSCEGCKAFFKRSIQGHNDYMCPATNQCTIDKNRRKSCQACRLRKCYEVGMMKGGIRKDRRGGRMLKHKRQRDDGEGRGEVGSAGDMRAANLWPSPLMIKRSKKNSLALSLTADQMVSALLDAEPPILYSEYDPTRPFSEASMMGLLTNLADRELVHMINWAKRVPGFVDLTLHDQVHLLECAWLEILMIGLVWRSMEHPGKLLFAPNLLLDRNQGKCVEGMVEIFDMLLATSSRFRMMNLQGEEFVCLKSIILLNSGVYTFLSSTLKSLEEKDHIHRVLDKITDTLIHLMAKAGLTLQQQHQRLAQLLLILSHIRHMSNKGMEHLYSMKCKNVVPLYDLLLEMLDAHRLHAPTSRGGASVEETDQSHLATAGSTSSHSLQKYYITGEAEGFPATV
Outline: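 ER-alpha-UAS-bla GripTite HEK 293 cells in medium with 2% charcoal/dextran-treated FBS were preincubated 4 h at 37 C, dosed with compound (1:2 titration), stimulated with 0.5nM 17-beta-estradiol for 18 h, then read by CCF4 beta-lactamase fluorescence.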

[3] = target: Vitamin D3 receptor (Homo sapiens) (UniProt P11473); experiment: qHTS assay for small molecule antagonists of vitamin D receptor signaling (AID 588541; calls by dose curve; also: potency is read from the fitted curve at half-maximal effect)
Vitamin D3 receptor (Homo sapiens), sequence (P11473 whole entry, looked up): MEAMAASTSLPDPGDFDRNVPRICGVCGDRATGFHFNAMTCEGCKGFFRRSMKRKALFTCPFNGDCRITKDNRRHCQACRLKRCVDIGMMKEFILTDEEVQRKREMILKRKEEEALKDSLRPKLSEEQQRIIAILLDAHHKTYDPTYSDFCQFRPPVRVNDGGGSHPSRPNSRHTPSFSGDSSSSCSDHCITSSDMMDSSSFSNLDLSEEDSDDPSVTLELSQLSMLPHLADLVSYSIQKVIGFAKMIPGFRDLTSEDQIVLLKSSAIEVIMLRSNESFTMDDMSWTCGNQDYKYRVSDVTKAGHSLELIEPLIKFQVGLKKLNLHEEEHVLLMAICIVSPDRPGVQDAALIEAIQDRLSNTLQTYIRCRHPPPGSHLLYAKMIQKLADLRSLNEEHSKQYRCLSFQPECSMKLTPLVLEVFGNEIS
Outline: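 VDR-UAS-bla HEK293T cells (2000/well, 2% charcoal-stripped FBS) were treated with titrated compounds plus 1-alpha,25-dihydroxyvitamin D3 (50 nM or 3 nM final) for 16 h at 37 C. CCF4 beta-lactamase fluorescence was read; Hill fits gave IC50.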

[4] = target: Voltage-gated inwardly rectifying potassium channel KCNH2 (Homo sapiens) (UniProt Q12809); experiment: qHTS Assay for Small Molecule Inhibitors of the Human hERG Channel Activity (AID 588834);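 also: top concentration of the series differs between compounds; % is scaled to controls: 0 for no effect and ±100 for the full control effect; lower thallium flux fluorescence means stronger hERG block; nearly all actives have a fitted effect of over 50% in size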
Voltage-gated inwardly rectifying potassium channel KCNH2 (Homo sapiens), sequence (Q12809 whole entry, looked up): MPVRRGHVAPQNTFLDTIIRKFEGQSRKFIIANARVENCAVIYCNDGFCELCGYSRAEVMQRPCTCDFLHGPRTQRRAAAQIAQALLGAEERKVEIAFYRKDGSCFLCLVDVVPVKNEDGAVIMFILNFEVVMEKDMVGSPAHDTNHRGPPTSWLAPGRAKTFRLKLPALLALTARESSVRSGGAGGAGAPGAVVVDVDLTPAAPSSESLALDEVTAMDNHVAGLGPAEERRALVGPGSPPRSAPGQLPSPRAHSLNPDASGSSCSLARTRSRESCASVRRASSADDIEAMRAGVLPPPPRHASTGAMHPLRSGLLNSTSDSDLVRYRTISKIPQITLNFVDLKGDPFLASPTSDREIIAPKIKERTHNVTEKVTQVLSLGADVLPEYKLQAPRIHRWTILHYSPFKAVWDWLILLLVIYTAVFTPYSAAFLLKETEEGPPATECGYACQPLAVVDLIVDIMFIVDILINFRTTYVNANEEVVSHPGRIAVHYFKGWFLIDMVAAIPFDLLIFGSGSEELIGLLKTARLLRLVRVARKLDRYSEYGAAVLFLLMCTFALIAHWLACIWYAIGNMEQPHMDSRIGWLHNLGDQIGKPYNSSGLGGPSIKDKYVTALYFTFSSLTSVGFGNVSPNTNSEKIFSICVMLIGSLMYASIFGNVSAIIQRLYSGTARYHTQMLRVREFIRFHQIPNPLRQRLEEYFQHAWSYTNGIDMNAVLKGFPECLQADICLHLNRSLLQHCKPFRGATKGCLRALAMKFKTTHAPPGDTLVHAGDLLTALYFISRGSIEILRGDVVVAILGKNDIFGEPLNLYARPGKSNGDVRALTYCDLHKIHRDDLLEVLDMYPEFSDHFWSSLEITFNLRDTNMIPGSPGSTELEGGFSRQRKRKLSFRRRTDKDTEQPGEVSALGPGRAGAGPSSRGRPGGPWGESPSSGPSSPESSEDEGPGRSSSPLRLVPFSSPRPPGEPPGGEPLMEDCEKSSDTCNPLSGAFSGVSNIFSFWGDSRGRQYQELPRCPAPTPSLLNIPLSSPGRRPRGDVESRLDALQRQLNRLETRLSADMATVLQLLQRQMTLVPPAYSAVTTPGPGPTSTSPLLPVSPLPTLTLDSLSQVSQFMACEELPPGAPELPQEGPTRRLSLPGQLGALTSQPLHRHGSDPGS
Outline: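 U2OS cells transduced with hERG via BacMam (MOI ~100), plated 2000/well, loaded with FluxOR thallium dye, compound ~10 min, then stimulation buffer; fluorescence decrease read kinetically; AC50 from Hill fits.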

[5] = qHTS assay for small molecule disruptors of the mitochondrial membrane potential - 1 hr assay (AID 651754; calls by dose curve; also: potency is read from the fitted curve at half-maximal effect; nearly all actives have a fitted effect of over 35% in size)
Outline: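 Steps: seed HepG2 cells and let attach overnight; pin-transfer compound or vehicle; incubate 1 hr at 37C; add Mito-MPS dye for 30 min; read two-channel fluorescence for monomer and aggregate forms.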

[6] = qHTS assay for small molecule disruptors of the mitochondrial membrane potential - 5 hr assay (AID 651755; calls by dose curve; also: potency is read from the fitted curve at half-maximal effect; nearly all actives have a fitted effect of over 40% in size); settings: JC-1-type ratio dye
Outline: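 HepG2 cells, attached overnight at 37C, were exposed to compound or DMSO for 5 hr at 37C, 5% CO2. Mito-MPS dye was then added for 30 min, and fluorescence read at 490/535 nm (monomers) and 540/590 nm (aggregates).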

[7] = qHTS assay for environmental chemicals that activate the Aryl hydrocarbon Receptor (AhR) signaling pathway (AID 651777); settings: 1A2-DRE human hepatoma cells, luciferase, 24 h; active compounds read high; also: % of control where 0% means no effect; nearly all actives have a fitted effect of over 15% in size
Outline: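 Luminescence (One-Glo, 30 min, room temperature) reports AhR-driven luciferase in stably transfected human hepatoma cells bearing DRE and CYP1A2 promoter. Cells (1,200/well) were treated with compound for 24 hr at 37 C in qHTS format.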

[8] = target: Peroxisome proliferator-activated receptor alpha (Homo sapiens) (UniProt Q07869); experiment: qHTS assay for small molecule agonists of the peroxisome proliferator-activated receptor alpha (PPARalpha) signaling pathway (AID 651778); settings: PathHunter PPARalpha complementation, chemiluminescence, 6 h; active compounds read high; also: % of control where 0% means no effect
Peroxisome proliferator-activated receptor alpha (Homo sapiens), sequence (Q07869 whole entry, looked up): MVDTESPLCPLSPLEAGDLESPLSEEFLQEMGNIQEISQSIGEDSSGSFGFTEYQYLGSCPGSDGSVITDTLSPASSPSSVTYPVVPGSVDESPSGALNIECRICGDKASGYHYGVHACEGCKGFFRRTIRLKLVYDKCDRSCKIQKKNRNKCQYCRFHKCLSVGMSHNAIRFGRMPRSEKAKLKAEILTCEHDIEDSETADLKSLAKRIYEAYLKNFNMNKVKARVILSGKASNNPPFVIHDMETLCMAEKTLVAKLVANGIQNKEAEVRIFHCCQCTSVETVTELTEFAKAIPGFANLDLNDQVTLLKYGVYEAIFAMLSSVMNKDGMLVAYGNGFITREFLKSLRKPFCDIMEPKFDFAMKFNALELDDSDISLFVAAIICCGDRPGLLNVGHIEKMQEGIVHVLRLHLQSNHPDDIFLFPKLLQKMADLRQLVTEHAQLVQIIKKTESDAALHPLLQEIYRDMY
Outline: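 Cells plated at 2,000/well and held overnight at 37 C, 5% CO2, then compound added by pin tool for 6 hr; after PathHunter detection reagent and 60 min at room temperature, chemiluminescence from enzyme complementation was read.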

[9] = target: Nuclear receptor ROR-gamma (Homo sapiens) (UniProt P51449); experiment: qHTS assay for small molecule antagonists of the retinoid-related orphan receptor gamma (ROR-gamma) signaling pathway (AID 651802); settings: ROR-gamma antagonist cell reporter assay; also: potency is read from the fitted curve at half-maximal effect; nearly all actives have a fitted effect of over 60% in size
Nuclear receptor ROR-gamma (Homo sapiens), sequence (P51449 whole entry, looked up): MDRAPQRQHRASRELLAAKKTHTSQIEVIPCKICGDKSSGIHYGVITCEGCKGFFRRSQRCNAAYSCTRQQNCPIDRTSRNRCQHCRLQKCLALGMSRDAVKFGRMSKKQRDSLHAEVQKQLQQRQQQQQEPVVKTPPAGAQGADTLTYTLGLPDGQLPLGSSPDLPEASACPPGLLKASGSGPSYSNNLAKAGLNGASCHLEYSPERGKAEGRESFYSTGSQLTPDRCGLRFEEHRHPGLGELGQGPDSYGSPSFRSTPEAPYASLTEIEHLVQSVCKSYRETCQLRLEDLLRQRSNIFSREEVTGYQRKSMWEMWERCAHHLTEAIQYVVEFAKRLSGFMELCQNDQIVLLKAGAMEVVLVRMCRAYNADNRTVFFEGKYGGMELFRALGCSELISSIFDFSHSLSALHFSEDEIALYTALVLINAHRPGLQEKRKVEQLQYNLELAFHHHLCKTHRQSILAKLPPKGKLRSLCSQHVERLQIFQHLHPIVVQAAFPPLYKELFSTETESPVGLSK
Outline: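 Antagonism is scored as a fall in luminescence from a RORE-luciferase reporter in CHO cells expressing ROR under a TET-inducible promoter, measured 16hr after doxycycline induction in the presence of compound.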

[10] = qHTS assay for small molecule antagonists of the retinoid-related orphan receptor gamma (ROR-gamma) signaling pathway - cell viability counter screen (AID 720652; active = well fitted curve in the direction sought with a large enough effect in the repeat runs; inconclusive = weak or mixed curves; inactive = no such curve, though single readings can be large; an effect the other way counts as inactive or inconclusive;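 also: potency is read from the fitted curve at half-maximal effect; compound exposure lasted 16 hr before ATP read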); settings: RORgamma reporter cell line viability counter screen
Outline: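 Cytotoxicity is quantified via intracellular ATP (CellTiter-Glo luminescence) in doxycycline-induced CHO ROR response element-luciferase reporter cells treated with compound for 16 hr at 37 C, 5% CO2.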

[11] = qHTS assay for small molecule agonists of the antioxidant response element (ARE) signaling pathway measured by Nrf2-dependant transcriptional activity - cell viability counter screen (AID 720653; active = well fitted curve in the direction sought with a large enough effect in the repeat runs; inconclusive = weak or mixed curves; inactive = no such curve, though single readings can be large; an effect the other way counts as inactive or inconclusive; also: potency is read from the fitted curve at half-maximal effect); settings: ARE-bla HepG2 viability, CellTiter-Glo ATP luminescence, 16 h; max response: active compounds read low
Outline: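 ARE-bla HepG2 cells (2,000/well) rested 5 hrs at 37C/5% CO2, then exposed to compounds in DMSO for 16 hrs. Viability was read in the same wells as intracellular ATP by luminescence, 30 min at room temperature after reagent addition.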

[12] = qHTS assay for cell viability of HEK293 cells (AID 743288); settings: ATP luminescence (CellTiter-Glo), 18 h; max response: active compounds read low; also: potency is read from the fitted curve at half-maximal effect; nearly all actives have a fitted effect of over 50% in size
Outline: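 Parental HEK293 cells were seeded at 2,000 cells/well, rested at least 5 h at 37 C, then exposed to compounds in DMSO for 18 h at 37 C. Viability was read as ATP-dependent luciferase luminescence after 30 min at room temperature.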

[13] = qHTS assay for cell viability of the p53RE-bla HCT-116 cell line (AID 743292); also: potency is read from the fitted curve at half-maximal effect; nearly all actives have a fitted effect of over 55% in size
Outline: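 ATP-based luminescent viability (CellTiter-Glo, 30 min RT) after 16 h compound treatment at 37 C of p53RE-bla HCT-116 cells, seeded at 4,000 cells/well and rested 5 h before dosing.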

Furin (Homo sapiens) = Furin (Homo sapiens) (UniProt P09958); experiment: Furin counterscreen qHTS for Zika virus inhibitors (AID 1347149);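 also: purified recombinant full-length human furin enzyme at 5 nM; fluorescence gain from furin cutting a BOC-RVRR-AMC peptide substrate over 15 min; top concentration of the series differs between compounds; plate controls were no-inhibitor control for no effect and no-enzyme control for full effect; nearly all actives have a fitted effect of over 70% in size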
Furin (Homo sapiens), sequence (P09958 whole entry, looked up): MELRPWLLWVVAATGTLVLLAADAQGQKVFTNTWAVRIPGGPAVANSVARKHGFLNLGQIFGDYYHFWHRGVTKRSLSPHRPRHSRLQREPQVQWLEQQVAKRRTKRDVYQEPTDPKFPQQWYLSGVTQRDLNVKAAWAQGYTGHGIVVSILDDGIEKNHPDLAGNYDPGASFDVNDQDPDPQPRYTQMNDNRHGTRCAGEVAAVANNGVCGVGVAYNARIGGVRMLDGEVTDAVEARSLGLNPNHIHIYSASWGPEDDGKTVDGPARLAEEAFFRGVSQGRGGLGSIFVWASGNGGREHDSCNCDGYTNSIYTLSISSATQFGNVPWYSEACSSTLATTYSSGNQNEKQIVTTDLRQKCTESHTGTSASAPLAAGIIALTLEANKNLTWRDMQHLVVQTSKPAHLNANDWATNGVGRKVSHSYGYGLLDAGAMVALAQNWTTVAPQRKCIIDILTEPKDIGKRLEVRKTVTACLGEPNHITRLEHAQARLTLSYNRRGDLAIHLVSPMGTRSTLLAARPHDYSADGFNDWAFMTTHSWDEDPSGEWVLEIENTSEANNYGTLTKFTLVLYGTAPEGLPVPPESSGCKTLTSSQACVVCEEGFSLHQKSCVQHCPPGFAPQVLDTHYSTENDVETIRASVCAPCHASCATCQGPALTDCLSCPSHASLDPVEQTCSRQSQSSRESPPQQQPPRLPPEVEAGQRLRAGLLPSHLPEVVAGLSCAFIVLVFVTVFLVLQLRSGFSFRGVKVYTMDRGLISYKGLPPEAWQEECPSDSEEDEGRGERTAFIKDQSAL
Outline: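 Fluorogenic cleavage of BOC-RVRR-AMC (2 microM final, Km ~15 µM) was monitored (ex 340, em 450 nm) at 37C after 15 min RT preincubation of 5 nM furin with compounds in HEPES pH 7.0 buffer with CaCl2 and Triton X-100. Percent inhibition was fitted to a 4-parameter Hill curve.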

[14] = ZIKV-mCherry secondary qHTS for Zika virus inhibitors (AID 1347158); also: top concentration of the series differs between compounds
Outline: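 After overnight seeding at 37 °C, Vero cells receive compound and then ZIKV-mCherry (MOI 1). Following 48-72 h infection, cells are fixed, counterstained with Hoechst, and imaged; percent infected cells is derived from an mCherry intensity cut-off of 450 RFU.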

[15] = test system: Zika virus NS2B-NS3 protease (linked construct); experiment: 384 well plate NINDS Rhodamine confirmatory qHTS for Zika virus inhibitors (AID 1347164);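 also: fluorescence from protease cleavage of Ac-LKRR-rhodamine 110 substrate; potency is read from the fitted curve at half-maximal effect; nearly all actives have a fitted effect of over 65% in size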
Outline: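 Linked protease at a final 5 nM, 30 nM or 60 nM was preincubated ~15 min with compounds, then given 10 microM Ac-LKRR-Rhodamine 110. Fluorescence (ex 485/em 538 nm) after 25 min in the dark at room temperature.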

[16] = Vero cells viability qHTS for Zika virus inhibitors (AID 1347167); also: % is scaled to controls: 0 for no effect and ±100 for the full control effect
Outline: (§1)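 Counter-screen for cytotoxicity of hits from NS2B-NS3 protease qHTS. Overnight-attached cells (2.5 x 10^5 cells/mL, DMEM/4% FBS) were dosed in titration, incubated 24 to 48 hours, then assayed by CellTiter Glo.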

[17] = HepG2 cells viability qHTS for Zika virus inhibitors (AID 1347168); also: potency is read from the fitted curve at half-maximal effect
Outline: as §1

[18] = Tertiary RLuc qRT-PCR qHTS assay for Zika virus inhibitors (AID 1347169); also: potency is read from the fitted curve at half-maximal effect; nearly all actives have a fitted effect of over 55% in size
Outline: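 Vero cells (1,000 per well) plated overnight at 37 degrees C, treated with compound in DMSO, then infected with recombinant ZIKV-RLuc (Cambodian) at MOI 1-2 for 48-72 hrs. Live-cell Renilla luciferase substrate added; luminescence read after 1-1.5 hrs.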

[19] = qHTS assay for small molecule activators of the human pregnane X receptor (PXR) signaling pathway (AID 720659; call rule not given here; also: 0% is about no effect)

SMILES: O=C1c2c(O)ccc([N+](=O)[O-])c2C(=O)c2c([N+](=O)[O-])ccc(O)c21
- Potency [1]: 39.8 µM (active)
- Potency [2]: 14.1 µM [inconclusive] (active)
- Potency [3]: 22.4 µM (active)
- Potency [4]: inactive
- Potency [5]: 5.31 µM (active)
- Potency [6]: 3.76 µM (active)
- activation [7]: 5.47%
- max response [8]: -6.07%
- Potency [9]: 16.8 µM (active)
- Potency [10]: 33.5 µM (active)
- Potency [11]: 20 µM (active)
- Potency [12]: 39.8 µM (active)
- Potency [13]: 39.8 µM (active)
- Potency (Furin (Homo sapiens)): inactive
- Potency [14]: inactive
- Potency [15]: 70.8 µM (active)
- Potency [16]: inactive
- Potency [17]: 42.6 µM (active)
- Potency [18]: 13.5 µM (active)
- outcome [19]: inactive
